Measured values reported in PubChem BioAssay (NCATS).
Records with an inconclusive call do not appear. The source made the active and inactive calls. Calls follow the shape of the dose curve; as a rule, active = well fitted inhibition curve with a large enough effect; inconclusive = small, poorly fitted or top-dose-only effect, or effect the other way; inactive = flat fitted curve, though single readings scatter.

target: ATP-dependent 6-phosphofructokinase (Trypanosoma brucei brucei) (UniProt O15648); experiment: qHTS Assay to Find Inhibitors of T. brucei phosphofructokinase: hit validation (AID 492961);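 also: luminescence reports ADP formed as PFK phosphorylates fructose-6-phosphate with ATP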; settings: T. brucei PFK, ADP-Glo luminescence; series mostly up to 51.4 µM
Sequence (O15648 whole entry, looked up): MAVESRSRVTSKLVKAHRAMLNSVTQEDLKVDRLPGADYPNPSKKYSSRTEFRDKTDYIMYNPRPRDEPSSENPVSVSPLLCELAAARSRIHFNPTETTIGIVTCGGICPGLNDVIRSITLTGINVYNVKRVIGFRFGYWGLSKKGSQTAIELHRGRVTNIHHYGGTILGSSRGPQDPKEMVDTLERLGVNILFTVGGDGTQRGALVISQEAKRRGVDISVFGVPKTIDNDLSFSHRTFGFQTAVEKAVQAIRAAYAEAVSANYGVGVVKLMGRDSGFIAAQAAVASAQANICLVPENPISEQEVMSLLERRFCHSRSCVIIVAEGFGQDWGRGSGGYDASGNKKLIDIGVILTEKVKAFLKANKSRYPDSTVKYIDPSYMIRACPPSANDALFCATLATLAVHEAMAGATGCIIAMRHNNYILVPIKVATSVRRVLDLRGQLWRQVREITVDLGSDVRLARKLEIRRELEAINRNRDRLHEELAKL
Outline: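 PFK 1.25 nM, F6P 0.5 mM, ATP 0.1 mM, MgCl2 5 mM, 0.1 M TEA pH 8.0, Tween20 0.01%, BSA 0.1%; 45 min RT. ADP-Glo two-step detection, luminescence. qHTS titration; curve fitting with curve-class categorization.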

Row | SMILES | outcome
1 | OCc1ccccc1O | inactive
2 | COc1cccc(CCc2ccccc2OCC(CN(C)C)OC(=O)CCC(=O)O)c1 (centres undefined) | inactive
3 | CCN(CC)CCNC(=O)COc1ccc(Cl)cc1 | inactive
4 | CCOC(=O)n1ccn(C)c1=S | inactive
5 | C[C@H]1C[C@H]2[C@@H]3CCC4=CC(=O)C=C[C@]4(C)[C@@]3(Cl)[C@@H](O)C[C@]2(C)[C@@]1(O)C(=O)CO | inactive
6 | CCCCOc1ccc(OCCCN2CCOCC2)cc1 | inactive
7 | CN(C)CC/C=C1\c2ccccc2Sc2ccc(Cl)cc21 | inactive
8 | CCCCCCCCCCCCCCNCCO | inactive
9 | COC1=CC(=O)C[C@@H](C)[C@]12Oc1c(Cl)c(OC)cc(OC)c1C2=O | inactive
10 | Cc1cccc(C)c1NC(=O)CN1CCN(CCCC(c2ccc(F)cc2)c2ccc(F)cc2)CC1 | inactive
11 | CC(C)COC(=O)c1ccc(N)cc1 | inactive
12 | CCC(=O)c1c(O)cc(O)cc1O | inactive
13 | CCCCCCCCCCOCC(O)CN (centres undefined) | inactive
14 | CC(C)(CO)[C@@H](O)C(=O)NCCCO | inactive
15 | COc1ccc(C2C(=O)c3ccccc3C2=O)cc1 | inactive
16 | COc1ccc(CN2CCN(C(c3ccc(F)cc3)c3ccc(F)cc3)CC2)c(OC)c1OC | inactive
17 | O=C(O)CCCCC(=O)O | inactive
18 | COc1cc2c(cc1OC)C(=O)C(CC1CCN(Cc3ccccc3)CC1)C2 (centres undefined) | inactive
19 | CCOC(=O)OC(C)OC1=C(C(=O)Nc2ccccn2)N(C)S(=O)(=O)c2ccccc21 (centres undefined) | inactive
20 | CCCN1CCCC[C@H]1C(=O)Nc1c(C)cccc1C | inactive

Row | SMILES | outcome
21 | C=CCc1ccc(O)c(OC)c1 | inactive
22 | O=C1OCCN1/N=C/c1ccc([N+](=O)[O-])o1 | inactive
23 | CCCCCCc1ccc(O)cc1O | inactive
24 | CCOC(=O)c1cccc(N)c1 | inactive
25 | CCN(CC)C(=O)N1CCN(C)CC1 | inactive
26 | COc1c2occc2c(OC)c2c(=O)cc(C)oc12 | inactive
27 | Cc1cc(O)c(C(C)C)cc1Cl | inactive
28 | CCCCOc1ccc(C(=O)CCN2CCCCC2)cc1 | inactive
29 | CCOc1ccc2nc3cc(N)ccc3c(N)c2c1 | inactive
30 | CC(=O)OCC(=O)[C@@]1(OC(C)=O)[C@@H](C)C[C@H]2[C@@H]3C[C@H](F)C4=CC(=O)C=C[C@]4(C)[C@@]3(F)[C@@H](O)C[C@@]21C | inactive
31 | CC(Cc1cccc(C(F)(F)F)c1)NCCOC(=O)c1ccccc1 (centres undefined) | inactive
32 | CCCCc1nc(Cl)c(CO)n1Cc1ccc(-c2ccccc2-c2nn[nH]n2)cc1 | inactive
33 | O=C(COc1ccc(Cl)cc1)N1CCN(Cc2ccc3c(c2)OCO3)CC1 | inactive
34 | Nc1ccc(C(=O)Nc2ccccc2N)cc1 | inactive
35 | COc1cc2c(cc1OC)C(C(C(=O)N(CCc1ccc(OC)c(OC)c1OC)CCc1ccc(OC)c(OC)c1OC)c1ccccc1)=NCC2 (centres undefined) | inactive
36 | C#C[C@]1(OC(C)=O)CC[C@H]2[C@@H]3CCC4=C[C@@H](OC(C)=O)CC[C@@H]4[C@H]3CC[C@@]21C | inactive
37 | CCOC(=O)/C=C(C)/C=C/C=C(C)/C=C/c1c(C)cc(OC)c(C)c1C | inactive
38 | C[C@@H]1CN(CCCn2c3ccccc3c3ccccc32)C[C@H](C)N1 | inactive
39 | CCOc1ccc(Cc2nccc3cc(OCC)c(OCC)cc23)cc1OCC | inactive
